KAT2A inh – blocks human GCN5L2 histone acetyltransferase; AID 504327; Potency, µM (titrated, usually from 58.9 µM), for the others: at the highest dose activity change, negative = inhibition, usual class: inhibitors; Q92830; GCN5L2 HAT assay, ThioGlo1 CoA-SH fluorescence; 390,000 compounds, 0.21% hits
Target sequence (Q92830 whole entry, looked up): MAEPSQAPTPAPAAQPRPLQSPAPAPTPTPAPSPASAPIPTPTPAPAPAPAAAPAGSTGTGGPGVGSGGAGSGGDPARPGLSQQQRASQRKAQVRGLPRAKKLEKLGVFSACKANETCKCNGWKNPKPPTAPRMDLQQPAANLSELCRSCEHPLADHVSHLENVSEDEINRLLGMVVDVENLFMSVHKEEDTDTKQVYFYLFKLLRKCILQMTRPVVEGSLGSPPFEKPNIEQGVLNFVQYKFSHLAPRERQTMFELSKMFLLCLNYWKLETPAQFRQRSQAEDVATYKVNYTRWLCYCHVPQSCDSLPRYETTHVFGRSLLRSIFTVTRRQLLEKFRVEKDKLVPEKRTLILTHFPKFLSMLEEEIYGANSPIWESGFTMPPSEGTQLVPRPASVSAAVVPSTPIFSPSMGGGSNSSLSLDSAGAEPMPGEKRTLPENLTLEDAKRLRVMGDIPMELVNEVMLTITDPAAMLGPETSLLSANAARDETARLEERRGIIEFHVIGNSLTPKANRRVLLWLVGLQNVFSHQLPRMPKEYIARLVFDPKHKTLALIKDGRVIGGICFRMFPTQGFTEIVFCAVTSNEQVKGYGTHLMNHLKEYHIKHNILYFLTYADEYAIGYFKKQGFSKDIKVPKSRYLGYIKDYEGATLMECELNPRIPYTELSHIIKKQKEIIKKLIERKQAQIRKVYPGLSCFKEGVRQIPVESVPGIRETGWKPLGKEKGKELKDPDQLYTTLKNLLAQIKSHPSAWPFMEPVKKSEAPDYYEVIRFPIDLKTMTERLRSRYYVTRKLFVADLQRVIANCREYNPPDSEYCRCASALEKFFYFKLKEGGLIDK
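GCN5L2 (20 nM) in 50mM HEPES pH 7.5, 0.1mM EDTA, 0.01% Tween-20 preincubated 15 min with compounds at room temperature. Reaction started with H3(1-25) 75uM, acetyl-CoA 70uM, ThioGlo1 50uM; CoA-thiol fluorescence (Ex340/Em540) read at 0 and 20 min.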
ALOX12 inh – inhibitors of human 12S-lipoxygenase ALOX12. P18054. purified 12hLO, xylenol orange hydroperoxide absorbance. Potency, µM (titrated, usually from 108 µM), inactives show top-dose activity change, negative = inhibition, hits mostly inhibitors. 580,000 compounds, 1.1% hits. AID 1671190
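Hydroperoxide product was detected by ferrous iron/xylenol orange as the 573 to 405 nm absorbance ratio. Arachidonic acid at 40 uM (final) was turned over for 30 min at room temperature by 150 nM human 12hLO, pH 7.0 Hepes buffer, after 15 min compound preincubation.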
VDR inh – vitamin D3 receptor (human) inhibition | VDR-SRC2-3 peptide fluorescence polarization, 2 h | Potency, µM, for inactives: max response, negative = inhibition, hits mostly inhibitors | 400,000 compounds, 0.93% hits
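Fluorescence polarization assay of small-molecule disruption of VDR binding to coregulator peptide SRC2-3. Compounds and controls pin-transferred, then read after 2 h incubation at ambient room temperature.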
PLK1 PBD block – blocks phosphopeptide binding to human PLK1 polo-box domain; 360,000 compounds, 2.8% hits; Plk1 PBD binding of FITC phosphopeptide, fluorescence polarization; Potency, µM, inactives show max response, negative = inhibition, usual class: inhibitors; P53350; AID 720504; further: series mostly up to about 57 µM; nearly all actives have a fitted effect of over 65% in size
The depositor's hits bear a star; ? = inconclusive; . = no result shown; ! = not active in a repeat; [ ] = dose if it differs, or a comment. The list is not random: actives were taken first. Their share in the collection is about 3%. The call rests on the fitted dose curve; in most records, active means well fitted curve in the direction sought with a large enough effect; inconclusive means small, poorly fitted or top-dose-only effect, or another doubt; inactive means no such curve, though single readings can be large; an effect the other way counts as inactive or inconclusive. On the % scale 0 is the no-effect control and ±100 the full control effect; potency means the concentration at half of the fitted maximal effect.

SMILES	KAT2A inh	ALOX12 inh	VDR inh	PLK1 PBD block
Oc1ccc(/C=N/NP(=S)(c2ccccc2)c2ccccc2)cc1	-3%	?	-29%	24µM*
COCCN1C[C@H]2CN(CC3CC3)CCN2C1=O	.	-3%[176 µM]	.	.
Cn1nc(C(=O)N[C@@H]2COCC[C@@H]2OCc2cscn2)c2ccccc21	.	19%	.	.
CCCCC/C=C\C/C=C\C/C=C\C/C=C\CCCC(=O)N[C@H](C)CO	4%	.	35µM*!	.
CCOC(=O)[C@]12Cc3cc(Cl)ccc3[C@H]1N(C)C(=O)c1ccccc12	.	-35%	.	-28%
CCc1ccc(CNCCc2c[nH]c3ccccc23)cc1	-15%	0.89µM*!	-3%	1%
CCc1ccccc1N1C(=O)/C(=C/c2ccc(N3CCN(C)CC3)o2)C(=O)NC1=S	0%	?	-5%	85%
Cc1ccc(N2C(=O)NC(=O)/C(=C/C=C/c3ccco3)C2=O)cc1	22%	?	25µM*	?
COc1ccc(OC)c(CN2CCN(C(=O)Cc3ccccc3)CC2)c1	-9%	?	?	-3%
CN1CCc2cc3c(cc2C1)OCO3	.	6%	-1%	-19%
CCOC(=O)c1c(-n2c(C)cc(C=C3C(=O)NC(=O)NC3=O)c2C)sc2c1CCCC2	-4%	-20%	-14%	?
COc1ccc(/C=C2/C(=O)N(c3ccccc3)N=C2C)cc1	.	.	89µM*	3.8µM*
Cc1ccc(-n2c(O)c(/C=C3/C(c4ccccc4)=Nc4ccccc43)c(=O)[nH]c2=O)cc1	-3%	?	-24%	8.4µM*
O=C1NC(=O)C(=C/C=C/c2coc3ccc(Br)cc3c2=O)C(=O)N1	-9%	.	.	.
NS(=O)(=O)c1ccc(N=Nc2c(O)[nH]c(=S)[nH]c2=O)cc1	-9%	40µM*	-6%	-3%
Cc1cc(N2CCNC[C@H]2C)ccc1N1CCN[C@H](C)C1	.	40µM*	.	.
Cc1cc(C)cc(N2C(=O)NC(=O)/C(=C\C=C\c3ccco3)C2=O)c1	-1%	?	-22%	1.7µM*
N#Cc1c(/N=C/C2C(=O)NC(=S)NC2=O)sc2c1CCCC2	-1%	?	?	?
COP(=S)(OC)Oc1ccc(Sc2ccc(OP(=S)(OC)OC)cc2)cc1	?	?	50µM*	?
CCN1C(=O)NC(=O)/C(=C\c2cn(CC(=O)O)c3ccccc23)C1=O	-17%	.	.	.
COc1ccccc1CNC(=O)CN1CCCC1=O	.	28%	.	.
CCOCCCNC(=O)CCl	.	-3%	.	.
Cn1cc(CN2CCN(C(=O)COc3ccccc3)CC2)ccc1=O	.	48%	.	.
O=C1NC(=O)N(c2ccccc2)C(=O)/C1=C\c1ccc([N+](=O)[O-])o1	-7%	.	.	.
CCCCN1C(=O)/C(=C/c2ccc(N(C)C)cc2)C(=O)N(Cc2ccco2)C1=O	?	?	13%	?
SMILES	KAT2A inh	ALOX12 inh	VDR inh	PLK1 PBD block
O=C1C(Cl)=C(Cl)C(=O)C(Cl)=C1Cl	?	.	0.71µM*	.
CCCS(=O)(=O)NC[C@H]1C[C@@H]2CCN1C[C@@H]2CC	.	56%[176 µM]	.	.
COc1c(/C=C2/C(=O)NC(=O)N(C)C2=O)c(CCN(C)C(=O)c2ccccc2)cc2c1OCO2	0%	32%	-23%	27µM*
c1ccc(SSc2ccccc2)cc1	-2%	33%	32µM*	1.1µM*
Cc1ccc(/C=C2/C(=O)NC(=O)N(C)C2=O)cc1	-5%	-15%	-9%	11µM*
CCN(CCCl)Cc1ccccc1Br	-4%	-14%	8%	?
CC(=O)[C@@H]1CC[C@H]2[C@@H]3CC[C@@H]4CC(=O)CC[C@]4(C)[C@H]3CC[C@]12C	-16%	.	50µM*	.
CCOC(=O)C(SP(=S)(OC)OC)c1ccccc1 (centres undefined)	-20%	.	3.5µM*	.
O=c1[nH]c(=S)[nH]c(O)c1N=Nc1cccc(S(=O)(=O)N2CCOCC2)c1	-9%	40µM*	-8%	-19%
COP(=S)(OC)Oc1ccc([N+](=O)[O-])cc1	-8%	.	16µM*	.
O=C(Nc1ccc(Br)cc1)c1cc(Br)cc(Br)c1O	?	40µM*	56µM*	.
Cc1nc(-c2ccc(N(C)C)cc2)cc([C@H]2CN3CC[C@H]2C[C@@H]3CNCc2cccc(C#N)c2)n1	.	46%	.	.
CC(=O)N1CC[N+](C)(C)CC1	20µM*	37%	1%	.
COc1ccc(-c2cc([C@H]3CN4CC[C@H]3C[C@@H]4CNS(=O)(=O)c3ccc(Cl)cc3)n(C)n2)cc1OC	.	6%	.	.
CCOC(=O)C1=CC(=C2C(=O)N(CC)C(=S)N(CC)C2=O)c2ccccc2O1	-7%	18µM*	?	?
CC(C)c1ccc(N2C(=O)NC(=O)/C(=C/C=C/c3ccco3)C2=O)cc1	?	45µM*	-13%	0.67µM*
CCCc1[nH]nc2c1C(c1ccc(OC)c(Cn3nnc4ccccc43)c1)C(C#N)=C(N)O2 (centres undefined)	.	.	?	12µM*
COc1ccc(-c2cccc3c2CCNC3)cc1OC	.	30%	.	.
CCN(CC)C(=O)c1ccc(NC(=O)c2ccc(-c3nn(C)c(=O)c4ccccc34)cc2)cc1	-11%	7%	-7%	30µM*
C=CCN1C(=O)NC(=O)/C(=C/c2ccc(N(C)C)c(Br)c2)C1=O	-1%	-30%	79µM*	6.7µM*
CCCCN1C(=O)/C(=C\c2ccco2)C(=O)N(CCc2ccccc2)C1=O	40µM*	?	148%	0.84µM*
COc1ccc(CN2Cc3cnnn3-c3ccccc3C2C#N)cc1 (centres undefined)	.	?	20µM*	-17%
Cc1cc(/C=C2/C(=O)NC(=O)N(C)C2=O)c(C)n1-c1ccccc1	-3%	0%	9%	3%
CC(C)[C@H]1C(=O)N[C@H](CO)Cc2c[nH]c3cccc(c23)N1C	.	40µM*	.	.
Cn1nc(C2CCCCC2)cc1[C@H]1CN2CC[C@H]1C[C@@H]2CNS(C)(=O)=O	.	30%[176 µM]	.	.
SMILES	KAT2A inh	ALOX12 inh	VDR inh	PLK1 PBD block
NC(Cc1ccc(F)cc1)c1ccccc1 (centres undefined)	.	34%	.	.
Cc1nn(-c2ncnc3nc[nH]c23)c2c1C(c1c(Cl)cccc1Cl)SCC(=O)N2 (centres undefined)	.	15%	.	.
CCCCC/C=C\C/C=C\C/C=C\C/C=C\CCCC(=O)OC(CO)CO	?	.	35µM*!	.
COc1ccc(C2SCC(=O)Nc3[nH]ncc32)cc1OC1CCCC1 (centres undefined)	.	-1%	.	.
CCCN1CCc2cccc3c2C1Cc1ccc(O)c(O)c1-3 (centres undefined)	-5%	?	-1%	.
CC[C@H]1CN2CC[C@H]1C[C@@H]2CNC(=S)Nc1ccc(C)cc1Br	.	-10%[176 µM]	.	.
COc1ccc(CN2CCN(C(=O)Cc3ccccc3)CC2)cc1OC	.	?	.	-8%
CCOc1ccccc1N=C1SCCCN1C	-1%	7.1µM*	12%	0%
CCn1c(=O)c(=O)[nH]c2cc(C(=O)N3C4CCC3CC4)ccc21	.	21%	.	.

Compound activity deposited in PubChem by National Center for Advancing Translational Sciences (NCATS).
